Data as given in PubChem BioAssay AID488789 (Broad Institute, 2010).
Entries with a potency or affinity are not part of this list. Records with an inconclusive call do not appear. Active and inactive are the calls of the source.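 Rule for the calls: active = samples whose fitted half-maximal inhibition concentration is no more than ten times the top valid dose tested; inconclusive = flat response between -70 and -30, or invalid curve fit; inactive = flat within 30 of zero, potency above limit, or signal rising.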

Target: Trypsin (Sus scrofa) (UniProt P00761)
Test: porcine trypsin inhibitors, dose response, selectivity assay for Rce1 protease inhibitor project, biochemical, quenched peptide fluorescence, cherry-pick (AID 488789);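 note: more negative means stronger trypsin inhibition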
Conditions: quenched peptide cleavage fluorescence; series mostly up to 10 µM

Sequence of Trypsin (Sus scrofa) (P00761 whole entry, looked up): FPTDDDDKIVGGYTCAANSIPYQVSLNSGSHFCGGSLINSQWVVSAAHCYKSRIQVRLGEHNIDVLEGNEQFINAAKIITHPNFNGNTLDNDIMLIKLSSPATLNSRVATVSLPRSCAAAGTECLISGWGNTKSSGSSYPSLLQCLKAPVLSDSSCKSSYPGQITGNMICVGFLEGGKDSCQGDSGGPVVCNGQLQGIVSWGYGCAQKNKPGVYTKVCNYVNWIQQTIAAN

outcome, inactive:
O=S(=O)(c1ccccc1)c1nc(-c2ccco2)oc1N1CCCCC1
COc1ccc(CN2CCN(C(c3ccc(F)cc3)c3ccc(F)cc3)CC2)c(OC)c1OC
CCOc1cccc(-c2c(C(=O)N/N=C/c3c(F)cccc3Cl)nnn2-c2nonc2N)c1
CC1CCC/C(=C\Nc2ccccc2C(=O)O)C1=O (configuration not stated)
O=C(Nc1cccc2ncccc12)c1cccnc1
COc1cccc(NC(=O)Nc2cccn(Cc3ccc(C)cc3)c2=O)c1
Cn1c(CCNS(=O)(=O)c2ccccc2)nnc1SCc1cccnc1
c1cnn(Cc2cnc(N3CCOCC3)s2)c1
O=C1CCN(Cc2ccccc2)CCN1[C@H](CSc1ccccc1)Cc1ccccc1
O=C1C(=O)N(C/C=C/c2ccccc2)c2ccccc21
Cc1cc(N)c2cc(NC(=O)/C=C/c3ccccc3Cl)ccc2n1
CCC(=O)Nc1cccc(NC(=S)NC(=O)c2cccs2)c1
COCCCNC(=S)NCCNc1nc2cc(C)cc(C)c2cc1C#N
CCCCCCCCCCC[N+](C)(C)CC/C=C1/c2ccccc2Sc2ccc(Cl)cc21
OC(CNCCC1C=Nc2ccccc21)Cn1c2ccc(Cl)cc2c2cc(Cl)ccc21 (configuration not stated)
Cc1cc2cc(C(=O)N3CCc4c([nH]c5ccccc45)C3c3ccccn3)ccc2o1 (configuration not stated)
Cc1ccc(-c2nc(Nc3ccc(N4CCOCC4)cc3)c3ccccc3n2)cc1
c1ccc(Nc2cccc(Nc3ccccc3)n2)cc1
CCN1CCN(c2ccc(NC(=O)c3cccc(OCc4ccccc4)c3)cc2)CC1
CCO[C@@H]1OC(C(=O)N2CCN(Cc3ccccc3)CC2)=C[C@H](c2ccccc2)[C@H]1CCCO
O=C(O)CCc1nc2cc(C(F)(F)F)ccc2n(Cc2ccccc2)c1=O
CCN(CC)CCN(C(=O)c1cc2ccccc2cc1OC)c1nc2ccc(F)cc2s1
O=C(Nc1ncccn1)c1ccc([N+](=O)[O-])cc1
CC(C)CNC(=O)Nc1ccc(F)c(Cl)c1
CC(=O)Nc1ccc(Cl)cc1C1COC(=O)C1=N (configuration not stated)
CC(=O)OC1CCC2(C)C(COc3ccc4ccc(=O)oc4c3)C(C)(O)CCC2C1(C)C (configuration not stated)
CC(C)N1CCN(Cc2ccc(OCc3ccccc3)cc2)CC1CCO (configuration not stated)
CN(C(=O)COC(=O)c1cc([N+](=O)[O-])ccc1Sc1ccccc1)C1CCS(=O)(=O)C1 (configuration not stated)
COc1cccc(/C=N/NC(=O)c2nnn(-c3nonc3N)c2C(C)C)c1OCc1ccc(F)cc1
CCn1c(C)nc2c(=O)oc3ccccc3c21
CCOC(=O)C[C@H]1c2ccccc2S(=O)(=O)N1Cc1cc(OC)c(OC)c(OC)c1
CCn1cc(/C=C(\NC(=O)c2ccccc2Cl)C(=O)N2CCOCC2)c2ccccc21
CN(C(=O)COC(=O)c1cn(-c2ccccc2)nc1-c1ccccc1)C1CCS(=O)(=O)C1 (configuration not stated)
CC(=O)c1c(O)cc(O)c(C(C)=O)c1O
CCC(COC)NC(=O)CCc1nnc(Cc2cccc(C(F)(F)F)c2)o1 (configuration not stated)
CCOc1ccc(NC(=O)CCSc2ccc(C)cc2)cc1
CC(/C=N\NC(=O)CN1CCN(S(=O)(=O)c2ccc(C)cc2)CC1)=C\c1ccccc1
